Screens: PubChem BioAssay, NMMLSC
HRas wt GTP bind – human HRas wildtype GTP binding, change in either direction | P01112 | GST-Ras wt beads, Bodipy-FL-GTP binding, flow cytometry; actives lie on both sides | GTP binding activity, % at 10 µM | actives 0.14% (n = 190,000) | AID 759;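 active means GTP binding activity at least 20% away from the 100% baseline, either lowered as inhibitor or raised as activator; inconclusive means flagged as likely green fluorescent, judged across all proteins in the well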;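 further: 0% = unlabeled GTP competition control and 100% = no-compound control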
Target sequence (P01112 whole entry, looked up): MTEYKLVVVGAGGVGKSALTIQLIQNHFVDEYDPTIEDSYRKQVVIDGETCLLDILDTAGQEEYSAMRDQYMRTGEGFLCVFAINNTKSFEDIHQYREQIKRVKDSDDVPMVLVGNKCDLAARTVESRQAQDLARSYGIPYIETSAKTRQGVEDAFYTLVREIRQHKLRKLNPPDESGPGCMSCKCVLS
Rac1 wt GTP bind – alters GTP binding to wildtype human Rac1 | P63000 | GST-Rac1 beads, fluorescent GTP binding, flow cytometry; actives lie on both sides; 0 = cold GTP competed, 100 = untreated | GTP binding activity (% of control), % at 10 µM | actives 0.27% (n = 190,000) | AID 757;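 active means GTP binding activity at least 20 points away from the 100% control level, either lower or higher; inconclusive means compound flagged as likely green fluorescent, judged across all proteins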
Rab7 wt modul – dog Rab7 wildtype GTP binding, inhibitors and activators; GST-Rab7 beads, fluorescent GTP binding, flow cytometry; actives lie on both sides; untreated = 100%, excess cold GTP = 0%; actives 0.055% (n = 190,000); AID 758; GTP binding activity (percent of control), % at 10 µM;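 active means fluorescent GTP binding to Rab7 beads changed by at least 20 points from the 100% baseline, either direction, mostly lower; inconclusive means compound itself probably fluorescent, or too few beads counted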;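 further: median green fluorescence of bound Bodipy-FL-GTP per Rab7 bead population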
Rab2A wt mod – changes GTP binding to wildtype dog Rab2A, up or down; P61105; GST-Rab2 wt beads, Bodipy-GTP binding, flow cytometry; GTP binding activity, % at 10 µM; actives 0.19% (n = 190,000); AID 760;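 active means GTP binding activity at least 20 points away from 100%, either lowered or raised; inconclusive means signal likely due to the compound's own green fluorescence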;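 further: 0% = beads with excess unlabeled GTP and 100% = no-compound control corrected for plate trend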
Rac1 act GTP bind – human Rac1 activated mutant GTP binding change; P63000; AID 764; GST-Rac1 activated beads, fluorescent GTP binding, flow cytometry; actives lie on both sides; 100% means binding = to untreated wells; actives 0.11% (n = 190,000); percent activity (GTP binding), % at 10 µM;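 active means GTP binding at least 20 percentage points away from the 100% baseline, in either direction, so actives lie on both sides; inconclusive means Compound likely fluorescent itself, or too few beads counted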
Cdc42 wt – changes GTP binding to wildtype human Cdc42; GST-Cdc42 beads, Bodipy-GTP binding, flow cytometry; actives lie on both sides; actives 0.2% (n = 190,000); percent activity (GTP binding), % at 10 µM; AID 761; P60953;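 active means percent activity GTP binding at least 20 points away from the 100% baseline, either down as inhibitor or up as activator; inconclusive means compound flagged as likely green fluorescent from well-wide comparison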;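 further: median bead fluorescence of bound Bodipy-FL-GTP at 100 nM; 0% = excess unlabeled GTP control and 100% = no compound control; below 100% means less GTP binding so inhibitor and above means activator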
Target sequence (P60953 whole entry, looked up): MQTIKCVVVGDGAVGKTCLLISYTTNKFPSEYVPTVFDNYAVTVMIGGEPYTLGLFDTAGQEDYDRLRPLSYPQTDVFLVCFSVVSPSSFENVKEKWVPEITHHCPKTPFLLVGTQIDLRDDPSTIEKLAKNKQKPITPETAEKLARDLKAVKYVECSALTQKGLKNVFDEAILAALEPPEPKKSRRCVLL
Numbers without * were called inactive; [ ] = dose if it differs, or a comment. An excerpt weighted towards active compounds, which were near 0.4% of everything screened.

How did O=[N+]([O-])c1cc2oc3c(c2c(C=NCc2ccccc2)c1O)CCCC3 do in these assays?
HRas wt GTP bind: 79*; Rac1 wt GTP bind: 73*; Rab7 wt modul: 78*; Rab2A wt mod: 76*; Rac1 act GTP bind: 74*; Cdc42 wt: 74*

How did Cc1ccsc1/C=C(\C(=O)c1ccc(OC(C)C)cc1)c1nc2ccccc2o1 do in these assays?
HRas wt GTP bind: 103; Rac1 wt GTP bind: 107; Rab7 wt modul: 100; Rab2A wt mod: 103; Rac1 act GTP bind: 95; Cdc42 wt: 98

Results for CCOC(=O)c1ccc(NC(=O)c2ccccc2[N+](=O)[O-])cc1 ?
HRas wt GTP bind: 100; Rac1 wt GTP bind: 106; Rab7 wt modul: 101; Rab2A wt mod: 94; Rac1 act GTP bind: 100; Cdc42 wt: 102

Results for CCO/N=C1\C(=O)N(c2ccccc2)c2ccccc21 ?
HRas wt GTP bind: 95; Rac1 wt GTP bind: 101; Rab7 wt modul: 101; Rab2A wt mod: 99; Rac1 act GTP bind: 95; Cdc42 wt: 100

Results for CCOC(=O)Cc1csc(NC(=O)CSc2nc(-c3ccccc3)c(C#N)c(=O)[nH]2)n1 ?
HRas wt GTP bind: 84; Rac1 wt GTP bind: 88; Rab7 wt modul: 86; Rab2A wt mod: 85; Rac1 act GTP bind: 79*; Cdc42 wt: 84

How did Cc1cc(C)n2nc(C(=O)N3CCCC(CNS(=O)(=O)c4cccs4)C3)cc2n1 (configuration not stated) do in these assays?
HRas wt GTP bind: 35*; Rac1 wt GTP bind: 28*; Rab7 wt modul: 22*; Rab2A wt mod: 33*; Rac1 act GTP bind: 31*; Cdc42 wt: 34*

What do the screens show for `CC(C)CN=Cc1c(O)c([N+](=O)[O-])cc2oc3c(c12)CCCC3`?
HRas wt GTP bind: 97; Rac1 wt GTP bind: 97; Rab7 wt modul: 95; Rab2A wt mod: 94; Rac1 act GTP bind: 94; Cdc42 wt: 97

Results for Cc1nn(Cc2ccccc2)c(C)c1NC(=O)CSc1nc2c(c(C(F)(F)F)n1)CCc1ccccc1-2 ?
HRas wt GTP bind: 85; Rac1 wt GTP bind: 75*; Rab7 wt modul: 92; Rab2A wt mod: 83; Rac1 act GTP bind: 88; Cdc42 wt: 84

What do the screens show for `Cc1ccc(-c2csc(/C(C#N)=C/Nc3ccccc3SC(F)(F)F)n2)c(C)c1`?
HRas wt GTP bind: 100; Rac1 wt GTP bind: 105; Rab7 wt modul: 100; Rab2A wt mod: 99; Rac1 act GTP bind: 101; Cdc42 wt: 101

How did Cc1ccc(S(=O)(=O)CCC(=O)OC(C)C(=O)c2c(C)[nH]c3ccccc23)cc1 (configuration not stated) do in these assays?
HRas wt GTP bind: 100; Rac1 wt GTP bind: 107; Rab7 wt modul: 100; Rab2A wt mod: 99; Rac1 act GTP bind: 100; Cdc42 wt: 103

Results for COc1ccc(CNc2nc3ccccc3n2Cc2ccc(C)cc2)cc1OC ?
HRas wt GTP bind: 121*[activator]; Rac1 wt GTP bind: 142*[activator]; Rab7 wt modul: 115; Rab2A wt mod: 123*[activator]; Rac1 act GTP bind: 125*[activator]; Cdc42 wt: 131*[activator]

What do the screens show for `O=C(O)C1C2C=CC(C2)C1C(=O)N1CCOCC1` (configuration not stated)?
HRas wt GTP bind: 43*; Rac1 wt GTP bind: 33*; Rab7 wt modul: 22*; Rab2A wt mod: 36*; Rac1 act GTP bind: 37*; Cdc42 wt: 39*

What do the screens show for `Cc1ccc(NC(=S)N=Nc2c(O)[nH]c3ccccc23)cc1`?
HRas wt GTP bind: 87; Rac1 wt GTP bind: 84; Rab7 wt modul: 87; Rab2A wt mod: 84; Rac1 act GTP bind: 89; Cdc42 wt: 86

Results for COc1cc(CNC(C)(C)CO)ccc1OCC(=O)Nc1ccc(Br)cc1 ?
HRas wt GTP bind: 103; Rac1 wt GTP bind: 105; Rab7 wt modul: 102; Rab2A wt mod: 102; Rac1 act GTP bind: 100; Cdc42 wt: 106

How did O=C(COc1ccccc1/C=C\c1[nH]c(=O)[nH]c(=O)c1[N+](=O)[O-])Nc1ccccc1 do in these assays?
HRas wt GTP bind: 79*; Rac1 wt GTP bind: 79*; Rab7 wt modul: 95; Rab2A wt mod: 77*; Rac1 act GTP bind: 77*; Cdc42 wt: 73*

Results for CSc1nc2ccc(NS(=O)(=O)c3c(Cl)cccc3Cl)cc2s1 ?
HRas wt GTP bind: 83; Rac1 wt GTP bind: 79*; Rab7 wt modul: 84; Rab2A wt mod: 78*; Rac1 act GTP bind: 79*; Cdc42 wt: 81

Results for c1ccc(Nc2nc(-c3ccccn3)cs2)cc1 ?
HRas wt GTP bind: 102; Rac1 wt GTP bind: 105; Rab7 wt modul: 104; Rab2A wt mod: 101; Rac1 act GTP bind: 98; Cdc42 wt: 102

What do the screens show for `Cc1nn(CCc2nn[nH]n2)c2nc(-c3ccc(C4CCCCC4)cc3)cc(C(F)(F)F)c12`?
HRas wt GTP bind: 82; Rac1 wt GTP bind: 79*; Rab7 wt modul: 84; Rab2A wt mod: 81; Rac1 act GTP bind: 78*; Cdc42 wt: 77*

What do the screens show for `Nc1ccc2c(c1)C(=O)C(=O)c1ccccc1-2`?
HRas wt GTP bind: 85; Rac1 wt GTP bind: 88; Rab7 wt modul: 92; Rab2A wt mod: 84; Rac1 act GTP bind: 84; Cdc42 wt: 70*

What do the screens show for `CCOc1cc(/C=C2\SC(=O)N=C2N)ccc1O`?
HRas wt GTP bind: 86; Rac1 wt GTP bind: 77*; Rab7 wt modul: 90; Rab2A wt mod: 80; Rac1 act GTP bind: 89; Cdc42 wt: 87

How did CCOC(=O)N1CCN(C(=O)CCc2ccc(S(=O)(=O)NCCc3ccccc3)cc2)CC1 do in these assays?
HRas wt GTP bind: 37*; Rac1 wt GTP bind: 29*; Rab7 wt modul: 20*; Rab2A wt mod: 32*; Rac1 act GTP bind: 32*; Cdc42 wt: 33*

How did COc1cc(/C=N/Nc2nn3cnnc3c3ccccc23)ccc1O do in these assays?
HRas wt GTP bind: 62*; Rac1 wt GTP bind: 75*; Rab7 wt modul: 81; Rab2A wt mod: 72*; Rac1 act GTP bind: inconclusive; Cdc42 wt: 58*

What do the screens show for `Cc1ccccc1C(=O)Nc1cccc(C(=O)N/N=C/c2cc(Cl)cc([N+](=O)[O-])c2O)c1`?
HRas wt GTP bind: 80; Rac1 wt GTP bind: 81; Rab7 wt modul: 90; Rab2A wt mod: 77*; Rac1 act GTP bind: 74*; Cdc42 wt: 76*

What do the screens show for `COc1ccc(-c2c(C#N)c(N)nc3c2CCc2ccccc2-3)cc1OC`?
HRas wt GTP bind: 100; Rac1 wt GTP bind: 105; Rab7 wt modul: 97; Rab2A wt mod: 98; Rac1 act GTP bind: 95; Cdc42 wt: 98

Results for COc1ccc(-n2c(C)cc(C(=O)Cn3nc(C(=O)O)c4ccccc4c3=O)c2C)cc1 ?
HRas wt GTP bind: 88; Rac1 wt GTP bind: 83; Rab7 wt modul: 89; Rab2A wt mod: 81; Rac1 act GTP bind: 84; Cdc42 wt: 83

Results for CCOc1ccccc1NC(=O)CSc1nnc2ccc(-c3ccncc3)nn12 ?
HRas wt GTP bind: 98; Rac1 wt GTP bind: 99; Rab7 wt modul: 103; Rab2A wt mod: 99; Rac1 act GTP bind: 97; Cdc42 wt: 95

What do the screens show for `CCOC(=O)C(C)c1ccc2cc(OC)ccc2c1` (configuration not stated)?
HRas wt GTP bind: 97; Rac1 wt GTP bind: 95; Rab7 wt modul: 95; Rab2A wt mod: 94; Rac1 act GTP bind: 92; Cdc42 wt: 94
